# Screening data from PubChem BioAssay.
# DT40 TDP1 CPT: qHTS for Inhibitors of human tyrosyl-DNA phosphodiesterase 1 (TDP1): qHTS in cells in presence of CPT. Potency, µM (titrated, usually from 46.2 µM), without a hit: top-dose activity change, negative = growth inhibition, usual class: inhibitors. hit rate 12% among 420,000. chicken DT40 Tdp1-/-;hTDP1 cells + 20 nM CPT, ATP luminescence, 48 h. AID 686979, 2013; further: potency means the concentration at half of the fitted maximal effect; on the % scale 0 is the no-effect control and ±100 the full control effect; nearly all actives have a fitted effect of over 55% in size
#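 Chicken DT40 Tdp1-/- cells stably complemented with human TDP1 were seeded at 400 cells/well in medium containing 20 nM camptothecin, exposed to pin-transferred compounds, and grown at 37 °C for at least 48 hr. Viability was read as ATP luminescence.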
# DT40 TDP1 no CPT: qHTS for Inhibitors of human tyrosyl-DNA phosphodiesterase 1 (TDP1): qHTS in cells in absence of CPT; DT40 Tdp1-/- hTDP1 cells, no CPT, ATP luminescence, 48 h; Potency, µM (highest dose often 46.2 µM), inactives show at the highest dose activity change, negative = growth inhibition, most hits filed as inhibitors; hit rate 15% among 420,000; further: potency means the concentration at half of the fitted maximal effect; on the % scale 0 is the no-effect control and ±100 the full control effect; nearly all actives have a fitted effect of over 55% in size
#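 Growth of hTDP1-complemented DT40 Tdp1-knockout cells is measured by ATP luminescence after at least 48 hr compound exposure at 37 °C, with DMSO substituting for the 20 nM CPT used in the parallel screen.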
# MCF10A rereplic: A quantitative high throughput screen for small molecules that induce DNA re-replication in MCF 10a normal breast cells; hit rate 2.9% among 350,000; MCF 10A DNA re-replication, Hoechst nuclear intensity, 48 h; Potency, µM (highest dose often 46.1 µM), inactives show top-dose activity, positive = re-replication, actives largely listed as activators; further: potency means the concentration at half of the fitted maximal effect; % of control where 0% means no effect; nearly all actives have a fitted effect of over 50% in size
# Chronic BCR inh: qHTS Assay to Find Inhibitors of Chronic Active B-Cell Receptor Signaling | ABC-DLBCL IkBa-CBG/CBR reporter, luminescence ratio, 4 h | Potency, µM (highest dose often 46.1 µM), for inactives: at the highest dose activity change, negative = inhibition, actives largely listed as inhibitors | hit rate 0.05% among 340,000; active means well fitted inhibition curve with a large enough effect in the signal ratio, with a control signal flat, not every such curve was filed as active; inconclusive means small, poorly fitted or top-dose-only effect, or effect the other way, or a change in a side signal; the % refers to the signal ratio;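 further: potency means the concentration at half of the fitted maximal effect; plate controls were basal doxycycline-induced cells for no effect and cells given 10 µM MG132 for full effect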
#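 Concentration-response series (up to 46 uM) were applied to TMD8 dual-reporter cells for 4 h at 37C with doxycycline. Green/red ratio, after filter-overlap correction, defined %Activity; red signal alone was normalised to basal cells and zero luminescence.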
# SW480 rerep: A quantitative high throughput screen for small molecules that induce DNA re-replication in SW480 colon adenocarcinoma cells; SW480 DNA re-replication, Hoechst DNA content imaging, 48 h; Potency, µM (titrated, usually from 46.1 µM), without a hit: at the top dose re-replication activation, hits mostly activators; AID 624297, 2012; hit rate 1.8% among 340,000; further: potency means the concentration at half of the fitted maximal effect; % of control where 0% means no effect; nearly all actives have a fitted effect of over 55% in size
#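 SW480 cells exposed to compounds for 48 hr at 37 C, 5% CO2, then Hoechst-stained 40 min. Nuclear DNA content imaged by fluorescence scanning (405 nm excitation, 500-530 nm emission); re-replication scored as increased high-intensity nuclei.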
# IL-1B inflam inh: qHTS for Inhibitors of Inflammasome Signaling: IL-1-beta AlphaLISA Primary Screen. hit rate 4.7% among 360,000. THP-1 LPS/ATP IL-1B secretion, AlphaLISA, 16 h; hits give low values. AID 743279, 2014. activity change, % at 57.5 µM; in the data active means activity change below about -50%; inconclusive means mostly about -30% to -49%; further: on the % scale 0 is the no-effect control and ±100 the full control effect
#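 THP-1 cells pretreated 1 hr with compounds (up to 57.5 uM final), then stimulated with LPS (250 ng/mL final) plus ATP (1.25 mM final); secreted IL-1B measured by AlphaLISA after 16 hr, decreased signal indicating inhibition.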
# The depositor's hits bear a star; ? = inconclusive; . = not tested or not shown; ! = not confirmed by another sample; [ ] = dose if it differs, or a comment. The list is not random: actives were taken first. Their share in the collection is about 19%. Unless noted, the call rests on the fitted dose curve; in most records, active means well fitted curve in the direction sought with a large enough effect; inconclusive means small, poorly fitted or top-dose-only effect, or another doubt; inactive means no such curve, though single readings can be large; an effect the other way counts as inactive or inconclusive.
SMILES,DT40 TDP1 CPT,DT40 TDP1 no CPT,MCF10A rereplic,Chronic BCR inh,SW480 rerep,IL-1B inflam inh
COc1ccc2o/c(=N\O)c(C(=O)Nc3ccc(C)cc3)cc2c1,23µM*,?,0%,4%,2%,?
COc1ccc(CCNC(C)CCc2ccc(OC)cc2)cc1 (configuration not stated),?,?,-13%,?,?,-64*
O=C(Nc1ccc2c(c1)OCCO2)c1cccn(Cc2cccc(F)c2)c1=O,21µM*,23µM*,.,?,.,.
COc1ccc2nc(NC3=NCCN3)sc2c1,4%,-3%,-1%,-6%,-7%,13
Nc1ncc(-c2ccccc2)c(-c2ccc(OCc3ccccc3)cc2O)n1,?,?,21µM*,?,?,-103*
CN1CCN(c2cc(N3CCCCCC3)c(F)cc2[N+](=O)[O-])CC1,?,29µM*,7%,?,?,-56*
O=C(Nc1c(F)cc(F)cc1F)c1cccn(Cc2ccccc2)c1=O,6%,?,26%,-4%,-1%,-7
Nc1c(Cl)c(Cl)c(Cl)c(Cl)c1Cl,-1%[92.5 µM],-5%[92.5 µM],.,.,.,.
C=CCn1c(O)c(C(CC)=NCC2CCCO2)c(=O)[nH]c1=O (configuration not stated),1%,11%,3%,?,-8%,8
Cc1[nH]ccc2c1[nH]c1cc(=O)ccc12,8.2µM*,13µM*,?,?,17%,-26
O=c1[nH]c2ccccc2n1C1CCN(C(c2cccc3ccccc23)c2nnnn2-c2ccc3c(c2)OCCO3)CC1 (configuration not stated),4.6µM*,2.6µM*,.,.,.,-26
O=C1Nc2ccc(Br)cc2C(c2ccc(Cl)cc2)=NC1O (configuration not stated),3%,-16%,9%,-17%,2%,-4
C=CCN1C(=O)c2ccccc2Sc2ccc(C(=O)N3CCC4(CC3)OCCO4)cc21,?,?,2%,0%,-4%,14
CCN(c1ccc(C)cc1C)S(=O)(=O)c1nnc(NC(=O)c2ccco2)s1,-44%,-25%,21µM*,18%,?,?
CC1(C)C(=O)C=C[C@@]2(C)C1=C(O)C(=O)[C@@]1(C)C2CC[C@@]2(C)C(c3ccoc3)C[C@H]3O[C@@]321 (some centres not stated),12µM*,12µM*,.,.,.,.
Cc1cccc(-n2c(=O)c3c(c4cc(C)ccc4n3C)n(CC(=O)Nc3ccc(C)c(C)c3)c2=O)c1,-20%,?,.,.,.,.
COc1cccc(C2CC3C(=O)C=CC2N3Cc2ccccc2)c1 (configuration not stated),21µM*,16µM*,?,0%,?,?
CCOP(=O)(/C=C(\Cl)c1ccccc1)C(O)c1ccc(F)cc1 (configuration not stated),?,16µM*,0%,0%,22%,-13
ClC(Cl)Cl,-21%,-3%,3%,.,0%,.
Cc1cccc(NC2=NCCCS2)c1,10%,5%,0%,-7%,?,-1
CC(c1ccc(F)cc1)n1cc(C(=O)NCc2ccc3c(c2)OCO3)nn1 (configuration not stated),?,-10%,3%,-1%,-2%,-8
O=C(CN1CCN(C(=O)COc2cccc(F)c2)CC1)Nc1ccc(Cl)c(C(F)(F)F)c1,21µM*,5.2µM*,-3%,?,-15%,?
CCC(=Nc1ccc(Cc2ccncc2)cc1)c1c(O)n(C)c(=O)n(C)c1=O,5µM*!,5µM*,-1%,-4%,-2%,0
Cc1cc(C)cc(NC(=O)Cn2c(=O)oc3cc(S(=O)(=O)N4CC(C)CC(C)C4)ccc32)c1 (configuration not stated),?,?,?,9%,28%,-27
CC(Nc1cc(C)cc(C)c1)=[N+](C)CCNS(=O)(=O)c1ccc(Cl)cc1,13µM*,-19%,1%,0%,-1%,-79*
SMILES,DT40 TDP1 CPT,DT40 TDP1 no CPT,MCF10A rereplic,Chronic BCR inh,SW480 rerep,IL-1B inflam inh
COC(=O)C1=C(c2ccc(OC)c(OC)c2)C[C@@H]2CC[C@H]1N2C(=O)N1CCCCC1,8.2µM*,9.2µM*,14%,-1%,?,20
C[C@@H]1[C@H]2Cc3ccc(O)cc3[C@]1(C)CCN2C,-1%[166 µM],-11%[166 µM],.,.,.,.
COc1cccc(OC)c1-c1nn2c(-c3n[nH]c4c3CCC4)nnc2s1,6.3µM*,5.6µM*,.,.,.,.
CC[C@@H](C)[C@H](C(CC(=O)N1CCCC1[C@@H](OC)[C@H](C)C(=O)N[C@H](Cc1ccccc1)c1nccs1)OC)N(C)C(=O)[C@H](NC(=O)[C@@H](C(C)C)N(C)C)C(C)C (some centres not stated),-101%,-109%,15%,.,0.082µM*,41
COc1ccc(-c2c3c(nc4sc5c(Cl)nc(C)nc5c24)CCC3)cc1,3%,-9%,?,7%,-2%,6
CCN1C[C@]2(COC(=O)c3ccccc3N3C(=O)CC(C)C3=O)CC[C@H](OC)[C@@]34C5C[C@@H]6[C@@H](OC)C[C@@](O)(C5[C@H]6OC)[C@](O)([C@@H](OC)C23)[C@@H]14 (some centres not stated),4%,14%,.,.,.,.
CC(C)C[C@H]1CN([C@@H](CC(C)C)CN2CCCC2CN2C(=S)NC[C@@H]2Cc2ccc(O)cc2)C(=S)N1CC1CCCCCC1 (some centres not stated),18µM*,18µM*,?,.,-36%,?
Cc1ccc(N2C(=O)NC(=O)/C(=C\C=C\c3ccco3)C2=O)cc1C,2.6µM*,5.2µM*,5.8µM*,?,?,-105*
CCOC(=O)c1ccc(N=C(CC)c2c(O)n(C)c(=O)n(C)c2=O)cc1,?,18µM*,-1%,-1%,-3%,-1
c1ccc(-c2cccc(-c3ccccc3)n2)cc1,?,-10%,?,?,20%,-8
CN1C(=O)N(C)C(=O)C(NS(=O)(=O)c2ccc(N)cc2)(c2ccccc2)C1=O,-1%,-4%,5%,.,-4%,21
NNC(=O)CP(=O)(c1ccccc1)c1ccccc1,?,12µM*!,-2%,-3%,-6%,23
